GPR151 activ = activators of human GPR151, primary screen, cell-based, PathHunter beta-arrestin, luminescence; 650,000 tested, 1% active; PathHunter beta-arrestin GPR151 cells; activation, % at 11.2 µM; G-protein coupled receptor 151 (Homo sapiens), Q8TDV0; AID 1508602, 2020; in the data active = activation above about 4.9%;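 also: 0% = median of compound wells and 100% = cells with positive control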
TEAD-YAP inh = TEAD-YAP interaction inhibition, primary screen, TEAD-YAP interaction inhibitor project, luminescence, HEK-TIYL cells; TEAD-Gal4/YAP UAS-luciferase luminescence; inhibition, % at 9.12 µM; 640,000 tested, 1.4% active; AID 1259422, 2018; in the data active = inhibition above about 32%;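 also: 0% = median of test compound wells and 100% = reference inhibitor wells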
MITF inh = MITF inhibitors, primary screen, biochemical, AlphaScreen, human; AlphaScreen MITF homodimerization, bead proximity signal; AID 1259374, 2018; Microphthalmia-associated transcription factor (Homo sapiens), O75030; inhibition, % at 2.6 µM; 650,000 tested, 0.91% active; in the data active = inhibition above about 50%;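 also: 0% = vehicle wells with protein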
FBW7 act = FBW7 E3 ligase activators, primary screen, biochemical, AlphaScreen, human | F-box/WD repeat-containing protein 7 (Homo sapiens), Q969H0 | 650,000 tested, 0.13% active | AID 1259310, 2017 | AlphaScreen FBW7–phospho-cyclin E peptide binding, activator screen | normalized activity (activation), % at 26.1 µM; in the data active = normalized activity above about 1.9%;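 also: purified mutant Fbw7 with reduced substrate affinity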
Target sequence (Q969H0 whole entry, looked up): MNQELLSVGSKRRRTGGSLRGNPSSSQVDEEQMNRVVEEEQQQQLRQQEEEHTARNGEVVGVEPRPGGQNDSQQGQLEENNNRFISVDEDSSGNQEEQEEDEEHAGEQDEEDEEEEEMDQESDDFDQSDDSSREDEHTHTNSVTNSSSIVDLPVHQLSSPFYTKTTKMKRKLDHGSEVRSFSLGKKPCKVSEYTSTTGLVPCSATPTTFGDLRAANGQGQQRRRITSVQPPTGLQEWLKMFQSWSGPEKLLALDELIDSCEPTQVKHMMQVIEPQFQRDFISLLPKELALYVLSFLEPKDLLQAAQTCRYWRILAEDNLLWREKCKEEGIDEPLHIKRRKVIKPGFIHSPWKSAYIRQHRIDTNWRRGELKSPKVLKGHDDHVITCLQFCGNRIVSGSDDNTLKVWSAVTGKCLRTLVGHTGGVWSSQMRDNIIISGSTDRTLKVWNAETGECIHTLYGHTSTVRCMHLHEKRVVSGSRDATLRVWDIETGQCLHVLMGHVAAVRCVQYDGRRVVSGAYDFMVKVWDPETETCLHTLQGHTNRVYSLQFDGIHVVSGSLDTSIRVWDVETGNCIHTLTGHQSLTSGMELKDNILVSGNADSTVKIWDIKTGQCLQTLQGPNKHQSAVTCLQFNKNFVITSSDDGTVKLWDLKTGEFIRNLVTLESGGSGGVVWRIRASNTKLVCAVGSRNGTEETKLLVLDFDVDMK
Active calls of the source: *. Sampled rows, rich in hits. Any-hit rate of the full collection: about 3.5%.

Cc1ccc2sc(-c3ccc(NC(=O)/C=C\C(=O)O)cc3)nc2c1 was read as GPR151 activ -6.3, TEAD-YAP inh 90.1*, MITF inh 5.4 and FBW7 act 0.0.
Screening c1cnc(Nc2nccc(Nc3ccc(N4CCOCC4)cc3)n2)cn1 returned GPR151 activ 1.4, TEAD-YAP inh -3.9, MITF inh 3.0 and FBW7 act 0.0.
CN(CCO)C1CCc2c(sc3ncn(CC4CCCCC4)c(=O)c23)C1 (centres undefined) was read as GPR151 activ 0.4, TEAD-YAP inh 49.2*, MITF inh -6.7 and FBW7 act -0.1.
`CC1(C)CC(=O)c2cnc3c([N+](=O)[O-])c(N)nn3c2C1` gave GPR151 activ 1.5, TEAD-YAP inh -4.9, MITF inh -0.9 and FBW7 act -0.1.
CCOc1ccc(-c2cc(C(=O)N/N=C/c3ccc(F)cc3)[nH]n2)cc1 was read as GPR151 activ -0.7, TEAD-YAP inh 40.8*, MITF inh -5.7 and FBW7 act -0.1.
`CC(Cc1ccc(O)cc1)N1CCC(=O)N(Cc2cccc(F)c2)CC1` (centres undefined) gave GPR151 activ -0.1, TEAD-YAP inh 2.1, MITF inh -4.1 and FBW7 act 0.0.
Screening Cc1ccc(N2C(=O)c3cccc4c(N)ccc(c34)C2=O)c2cccnc12 returned GPR151 activ 0.9, TEAD-YAP inh 62.5*, MITF inh 7.3 and FBW7 act 0.2.
CCOC(=O)C1CCN(Cc2ccccc2[N+](=O)[O-])CC1 was read as GPR151 activ 2.3, TEAD-YAP inh 7.9, MITF inh 16.6 and FBW7 act -0.2.
COc1ccc(-c2nc3ncnc(NCCc4ccc(O)cc4)c3[nH]2)cc1 was read as GPR151 activ 1.7, TEAD-YAP inh 59.3*, MITF inh 11.2 and FBW7 act 0.1.
`CCc1ccccc1NC(=O)Cn1c(C)cc(COC)c(C#N)c1=O` gave GPR151 activ 4.7, TEAD-YAP inh 5.3, MITF inh 8.6 and FBW7 act 0.2.
Screening CC(CCn1cccn1)NC(=O)c1cc(COc2ccc3ncccc3c2)on1 (centres undefined) returned GPR151 activ 0.9, TEAD-YAP inh 16.3, MITF inh 10.3 and FBW7 act 0.0.
Screening Oc1ccc(Br)cc1C1CC(c2ccc3c(c2)OCO3)=NC(c2c(F)cccc2Cl)N1 (centres undefined) returned GPR151 activ -0.4, TEAD-YAP inh 18.4, MITF inh -1.5 and FBW7 act 0.0.
NNS(=O)(=O)c1ccc(N2CCCC2=O)cc1 was read as GPR151 activ -0.3, TEAD-YAP inh 7.8, MITF inh -9.0 and FBW7 act -0.2.
Cn1c2c(c(=O)n(C)c1=O)C(C(F)(F)F)(C(F)(F)F)N=C(c1ccccc1)N2 was read as GPR151 activ 2.9, TEAD-YAP inh 2.4, MITF inh 1.3 and FBW7 act -0.1.
`COc1cc(Nc2nc(Nc3ccccc3)nc3c2ncn3Cc2ccc(C(F)(F)F)cc2)cc(OC)c1OC` gave GPR151 activ -0.5, TEAD-YAP inh 3.5, MITF inh 2.9 and FBW7 act 0.0.
CCOC(=O)c1csc(NC(=O)c2ccc(S(=O)(=O)N3CCc4ccccc43)cc2)n1 was read as GPR151 activ -0.4, TEAD-YAP inh 35.4*, MITF inh 20.2 and FBW7 act -0.1.
`COc1ccc(CNCCC2CCC(=O)N2CCc2nc3ccccc3n2C)cc1` (centres undefined) gave GPR151 activ 0.6, TEAD-YAP inh -2.9, MITF inh 3.0 and FBW7 act -0.1.
COc1cccc(C2=CC(c3cc(OC)ccc3OC)n3ncnc3N2)c1 (centres undefined) was read as GPR151 activ -0.1, TEAD-YAP inh 49.6*, MITF inh 23.8 and FBW7 act -0.1.
Screening Cc1ccc(S(=O)(=O)Nc2ccccc2C(=O)Nc2nc(-c3cccs3)cs2)cc1 returned GPR151 activ -0.9, TEAD-YAP inh 0.5, MITF inh -2.8 and FBW7 act 0.4.
For COc1cccc(C(=O)N2c3ccc(C(c4ccccc4)(c4ccccc4)c4ccccc4)cc3C(C)=CC2(C)C)c1 the results were GPR151 activ -0.7, TEAD-YAP inh -3.0, MITF inh 1.5 and FBW7 act 0.0.
`COc1cccc(C2=CC(c3ccccc3OC(F)F)n3ncnc3N2)c1` (centres undefined) gave GPR151 activ -0.9, TEAD-YAP inh 51.9*, MITF inh 6.1 and FBW7 act -0.1.
`O=c1cc(C(F)(F)F)nc2nc[nH]n12` gave GPR151 activ -0.6, TEAD-YAP inh -1.3, MITF inh 8.8 and FBW7 act 0.1.
For Cc1cccc(CS(=O)(=O)NCCCc2ccc(N(C)C)cc2)c1 the results were GPR151 activ 1.5, TEAD-YAP inh -2.6, MITF inh -7.8 and FBW7 act -0.4.
For CN(C)CCCN(C(=O)/C=C\c1ccc([N+](=O)[O-])cc1)c1nc2c(F)cccc2s1 the results were GPR151 activ -0.6, TEAD-YAP inh 76.3*, MITF inh -20.3 and FBW7 act -0.1.
For COc1ccc(OC)c(/C=C(\NC(=O)c2ccccc2)C(=O)N/N=C/c2cccc(O)c2)c1 the results were GPR151 activ -2.3, TEAD-YAP inh -3.8, MITF inh 7.4 and FBW7 act 2.5*.
Cc1ccccc1-n1c(SCC(=O)Nc2nccs2)nnc1-c1cccnc1 was read as GPR151 activ 1.1, TEAD-YAP inh 61.9*, MITF inh 3.3 and FBW7 act 0.1.
For CCC(=O)N1CCN=C1SCc1cccc(Cl)c1 the results were GPR151 activ -0.9, TEAD-YAP inh -3.1, MITF inh -5.4 and FBW7 act 0.0.
Screening Cc1cc(-c2cnc(N3CCCC3)nc2C2CCN(C(=O)CCn3nccc3C)CC2)on1 returned GPR151 activ -0.7, TEAD-YAP inh -4.0, MITF inh 6.9 and FBW7 act -0.1.
For CC(C)C(C(=O)O)N1C(=O)/C(=C/C=C/c2ccco2)SC1=S (centres undefined) the results were GPR151 activ 0.3, TEAD-YAP inh -1.9, MITF inh 64.0* and FBW7 act -1.3.
Cc1c(C(=O)NCc2ccc(F)cc2)sc2nc(C)n(C)c(=O)c12 was read as GPR151 activ -0.5, TEAD-YAP inh 0.5, MITF inh 8.3 and FBW7 act 0.0.
For COc1cccc(C(=O)C[n+]2cc(-c3ccc(F)cc3)n(C)c2N)c1 the results were GPR151 activ -1.0, TEAD-YAP inh 84.9*, MITF inh 0.3 and FBW7 act -0.2.
Cn1nc(CC(=O)N2CCN(c3ccccc3F)CC2)c2ccccc2c1=O was read as GPR151 activ 1.2, TEAD-YAP inh -1.3, MITF inh 0.8 and FBW7 act 0.0.
Screening c1ccc(-c2cnn(-c3ccnc(Nc4ccc(N5CCOCC5)cc4)c3)c2)cc1 returned GPR151 activ 0.2, TEAD-YAP inh 45.1*, MITF inh 10.3 and FBW7 act 0.1.
Screening CCOC(=O)c1c(C)n(C)c2c1cc(OC(=O)c1ccc(F)cc1)c1ccccc12 returned GPR151 activ -1.4, TEAD-YAP inh 3.8, MITF inh 11.8 and FBW7 act 0.3.
